# Laboratory results as given in PubChem BioAssay (Tox21).
# Where “and” joins values, the source holds several entries; their conditions need not be identical. Equal values may be shown once. Inconclusive results are not listed. A call without a number means that no potency is given here. Calls of active or inactive are those of the source. The call rests on the fitted dose curve; in most records, active means well fitted inhibition curve with a large enough effect in the repeat runs; inconclusive means weak or mixed curves; inactive means no such curve, though single readings can be large or run the other way.
# Target: Cytochrome P450 3A4 (Homo sapiens) (UniProt P08684)
# Sequence (P08684 whole entry, looked up): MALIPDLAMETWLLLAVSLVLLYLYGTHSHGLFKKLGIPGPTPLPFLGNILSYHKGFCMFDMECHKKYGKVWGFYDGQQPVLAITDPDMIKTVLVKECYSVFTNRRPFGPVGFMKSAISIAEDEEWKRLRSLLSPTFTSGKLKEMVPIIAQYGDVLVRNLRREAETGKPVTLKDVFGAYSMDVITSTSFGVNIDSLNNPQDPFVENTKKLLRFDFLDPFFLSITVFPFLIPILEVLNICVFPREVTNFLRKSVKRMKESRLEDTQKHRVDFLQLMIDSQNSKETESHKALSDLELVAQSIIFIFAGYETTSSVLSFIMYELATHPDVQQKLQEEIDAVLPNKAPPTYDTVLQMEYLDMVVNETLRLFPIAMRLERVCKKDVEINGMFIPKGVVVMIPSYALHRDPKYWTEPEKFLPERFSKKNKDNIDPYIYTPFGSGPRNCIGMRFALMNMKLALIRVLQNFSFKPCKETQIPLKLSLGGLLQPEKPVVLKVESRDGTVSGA
# Experiment: Cytochrome P450 Family 3 Subfamily A Member 4 (CYP3A4) small molecule antagonists: luciferase reporter qHTS assay (AID 1671201); further: nearly all actives have a fitted effect of over 50% in size
# Conditions: P450-Glo CYP3A4 enzyme, luciferin luminescence, 1 h; series mostly up to 115 µM
# In short: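 P450-Glo CYP3A4 system with proluciferin substrate; compounds preincubated 10 min RT with enzyme-substrate mix, then NADPH regeneration added for 1 h RT. Detection reagent 20 min, luminescence read as relative luminescence units.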
# Potency means the concentration at half of the fitted maximal effect.
row,SMILES,Potency
1,N#CC(Cl)Cl,inactive
2,CC(C)(C)C(O)/C(=C\c1ccc(Cl)cc1Cl)n1cncn1 (stereo not drawn),0.272 µM (active)
3,CN(CCCC(=O)c1cccnc1)N=O,17.8 µM (active)
4,O=C(CCCN1CCC2(CC1)C(=O)NCN2c1ccccc1)c1ccc(F)cc1,inactive
5,O=c1ssc(Cl)c1Cl,63.3 µM (active)
6,COc1cc(N)c(Cl)cc1C(=O)NC1CN2CCC1CC2 (stereo not drawn),inactive
7,C[C@H]1O[C@@H](O[C@H]2[C@@H](O)C[C@H](O[C@H]3[C@@H](O)C[C@H](O[C@H]4CC[C@@]5(C)[C@H](CC[C@@H]6[C@@H]5CC[C@]5(C)[C@@H](C7=CC(=O)OC7)CC[C@]65O)C4)O[C@@H]3C)O[C@@H]2C)C[C@H](O)[C@@H]1O,inactive
8,O=C(CCl)C(Cl)Cl,inactive
9,CCOP(=S)(OCC)SCS(=O)(=O)C(C)(C)C,2.83 µM (active)
10,ClC1=C(Cl)C2(Cl)C3C(Cl)C=CC3C1(Cl)C2(Cl)Cl (stereo not drawn),5.05 µM (active) and 11.2 µM (active)
11,O=C(Cl)c1ccc(Cl)cc1,inactive
12,CC(C)N1C(=O)N(c2ccccc2)CSC1=NC(C)(C)C,31.7 µM (active)
13,FC(F)(F)c1cccc(C2=CCN(CCc3ccc4ccccc4c3)CC2)c1,inactive
14,CN(C)CCc1c[nH]c2ccc(O)cc12,inactive
15,C[C@H]1CC[C@@H]2[C@@H](C)[C@H]3[C@H](C[C@H]4[C@@H]5CC=C6CC(O[C@@H]7O[C@H](CO)[C@H](O)[C@H](O[C@@H]8O[C@H](CO)[C@@H](O)[C@H](O)[C@H]8O)[C@H]7O[C@H]7O[C@@H](C)[C@H](O)[C@@H](O)[C@H]7O)CC[C@]6(C)[C@H]5CC[C@]34C)N2C1 (stereo partly drawn),inactive
16,C=CC(=O)N(C)C,inactive
17,C=CCOC(N)=O,inactive
18,O=C1c2ccccc2C(=O)C1C(=O)C(c1ccccc1)c1ccc(Cl)cc1 (stereo not drawn),inactive
19,O=CC(Br)(Br)Br,inactive
20,COCC(=O)N(c1c(C)cccc1C)[C@H](C)C(=O)OC,inactive
21,CCC(C)c1cc(C(C)(C)C)cc(-n2nc3ccccc3n2)c1O (stereo not drawn),inactive
22,Cc1cc(C(C)(C)c2cc(C)c(O)c(C)c2)cc(C)c1O,2.73 µM (active)
23,Oc1cc(Cl)c(Cl)c(Cl)c1,53.5 µM (active)
